# Bioassay records deposited in PubChem BioAssay by several laboratories.
# LANA-H2A inh: blocks KSHV LANA binding to histone H2A/H2B; Q9QR71; cell-free LANA-H2A/H2B peptide, fluorescence polarization; inhibition, % (concentration not given with the values); 320,000 compounds, 0.6% hits; in the data active = inhibition mostly above about 10%, no sharp cut-off; inactive = mostly below about 6.7%
# TLR4-MyD88 BLA: TLR4-MyD88 interaction inhibition in cells | HeLa CL3-4 TLR4/MyD88 BLA complementation, FRET ratio | inhibition, % at 8.4 µM | AID 861 | 200,000 compounds, 0.18% hits | O00206+Q99836; in the data active = inhibition above about 25%;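 note: 0% = vehicle and 100% = reference inhibitor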
# Rtt109 HAT inh: C. albicans Rtt109 histone acetyltransferase inhibition; Q5AAJ8; purified Rtt109/Vps75, ThioGlo CoA-SH fluorescence, 4 h; inhibition, % at 34.9 µM; 330,000 compounds, 0.16% hits; AID 540336;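 active = inhibition of at least 50% in every replicate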
# Target sequence (Q5AAJ8 whole entry, looked up): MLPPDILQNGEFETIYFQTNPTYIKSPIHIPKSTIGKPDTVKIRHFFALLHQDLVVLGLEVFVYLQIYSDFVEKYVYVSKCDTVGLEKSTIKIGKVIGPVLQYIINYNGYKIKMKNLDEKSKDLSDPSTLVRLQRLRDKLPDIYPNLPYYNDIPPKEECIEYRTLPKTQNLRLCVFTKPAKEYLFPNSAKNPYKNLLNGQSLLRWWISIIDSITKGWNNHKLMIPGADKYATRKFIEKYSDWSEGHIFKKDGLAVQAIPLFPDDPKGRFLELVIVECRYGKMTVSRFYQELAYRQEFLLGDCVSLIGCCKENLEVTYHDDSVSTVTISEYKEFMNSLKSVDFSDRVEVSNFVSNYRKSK
# HTR2A ag: agonists of mouse serotonin 5-HT2A receptor (HTR2A) | P35363 | AID 624169 | activation, % at 7.6 µM | 360,000 compounds, 0.66% hits | CHO-K1 mHTR2A beta-arrestin complementation, luminescence; percent of 30 µM serotonin response;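 active = activation above a run cutoff, the mean activation of all tested compounds plus 3 SD, cut at about 14% in these data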;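 note: 0% = plate median of compound wells and 100% = 30 µM serotonin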
# NOD2 RIPK2 PPI: blocks binding of human NOD2 to RIPK2. O43353. CHO BLA complementation NOD2-RIPK2, CCF4 ratio. 360,000 compounds, 0.38% hits. inhibition, % at 4.98 µM; in the data active = inhibition above about 21%;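 note: 0% = vehicle only and 100% = reference blocker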
# TLR9-MyD88 block: blocks human TLR9 binding to MyD88; CHO BLA complementation TLR9-MyD88, CCF4 FRET ratio; inhibition, % at 4.98 µM; 340,000 compounds, 0.21% hits; AID 504734;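 active = inhibition above the mean over all tested compounds plus 3 SD, cut at about 21% in these data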;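 note: 0% = DMSO only wells and 100% = clavulanate BLA inhibitor control wells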
# TLR9-MyD88 cf: TLR9-MyD88 interaction inhibition, confirmation; shares compounds with TLR9-MyD88 block; CHO TLR9/MyD88 BLA complementation, CCF4 FRET ratio; 680 compounds, 51% hits; inhibition, % at 4.98 µM;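 active = mean inhibition across three repeats above about 21% taken from the earlier screen, limit read from the data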;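 note: blue over green emission ratio reports constitutive TLR9 MyD88 association via BLA complementation; 0% = DMSO vehicle wells and 100% = clavulanate BLA inhibitor wells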
# BLA counter-1: counter-screen for TLR9-MyD88 inhibitors: non-selective beta-lactamase inhibitors | shares compounds with TLR9-MyD88 block | 680 compounds, 7% hits | inhibition, % at 4.98 µM | CHO-BLA cells, CCF4 FRET ratio, BLA reporter;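 active = mean inhibition above a 50% cutoff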;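 note: counterscreen of TLR9-MyD88 hits on CMV-driven BLA in CHO-K1 cells; 0% = DMSO alone and 100% = clavulanate blocking BLA; higher means less blue over green ratio so more BLA blockade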
# TLR9 CHO cytotox: counter-screen for TLR9-MyD88 inhibitors: cytotoxicity in CHO cells. shares compounds with TLR9-MyD88 block. luminescence. inhibition, % at 4.98 µM. 680 compounds, 39% hits. AID 588336; in the data active = inhibition above about 11%
# NOD2 RIPK2 conf: NOD2-RIPK2 interaction inhibition confirmed. shares compounds with NOD2 RIPK2 PPI. CHO cells, NOD2-RIPK2 BLA complementation, CCF4 FRET. inhibition, % at 4.98 µM. 1,200 compounds, 70% hits;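 active = mean inhibition across replicates above a set limit taken from the earlier primary screen, cut at about 21% in these data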;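 note: 0% = DMSO-only wells and the high end = clavulanate BLA-blocked wells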
# BLA counter-2: NOD2-RIPK2 counterscreen BLA reporter activity; shares compounds with NOD2 RIPK2 PPI; CHO BLA reporter, CCF4 FRET ratio; inhibition, % at 4.98 µM; 1,200 compounds, 57% hits;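 active = mean inhibition above the low-control mean inhibition plus three low-control SD, cut at about 11% in these data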;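 note: 0% = DMSO only wells and 100% = clavulanate high control wells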
# Active calls of the source: *; x = no result given. Only some compounds are listed: those with a hit (about 1.8% of all), similar ones and a draw of the others.
SMILES,LANA-H2A inh,TLR4-MyD88 BLA,Rtt109 HAT inh,HTR2A ag,NOD2 RIPK2 PPI,TLR9-MyD88 block,TLR9-MyD88 cf,BLA counter-1,TLR9 CHO cytotox,NOD2 RIPK2 conf,BLA counter-2
Cc1ccccc1CN1CC2=C(CCN(Cc3ccccc3)C2=O)N2CCN=C12,x,x,x,-5,-2,x,x,x,x,x,x
Clc1ccccc1/C=N/NC1=Nc2cccc3cccc1c23,1,14,13,-1,36*,31*,13,12,11*,30*,29*
COc1ccc(Cn2c(O)c(/C=N/NC(=O)c3cccnc3)c3ccccc3c2=O)cc1,x,2,-16,-2,17,26*,12,11,9,x,x
C[n+]1cccc(C(=O)[O-])c1,-1,x,1,-1,-17,0,x,x,x,x,x
CC(=O)Nc1ccc2c(c1)Cc1cc(N3C(=O)C=CC3=O)ccc1-2,x,x,0,-6,33*,33*,56*,17,99*,85*,30*
COc1ccc(OC)c2c1C(=O)C(Cl)=C(Cl)C2=O,-5,x,-6,-2,86*,46*,70*,24,97*,88*,34*
Cc1cccc(NC(=O)Nc2ccc(Oc3c(F)c(F)c(F)c(F)c3F)cc2)c1,-1,1,-5,0,3,2,x,x,x,x,x
O=C(/C=C/c1cn(CC(O)CN2CCCCC2)c2ccccc12)c1cccs1 (stereo unspecified),-28,22,4,-1,28*,25*,22*,20,5,51*,50*
CC(C)NC(=O)C1(C)CCCCN1Cc1ccc(OCc2ccccc2)cc1 (stereo unspecified),x,x,x,-1,5,x,x,x,x,x,x
N#Cc1c([N+](=O)[O-])cc([N+](=O)[O-])cc1S(=O)(=O)Cc1ccccc1,2,x,12,-6,86*,46*,40*,23,98*,92*,34*
CC(=O)Nc1nc2n(n1)C(c1ccccc1)C=C(c1ccccc1)N2 (stereo unspecified),9,18,x,-2,56*,56*,34*,40,1,x,x
Nc1cccc2c1C(=O)N(Cc1cccc(Cl)c1)C2=O,0,20,-4,-7,35*,21*,17,20,4,32*,45*
COc1ccc(/C=C/C(=O)c2c(O)cc(C)oc2=O)c(OC)c1,10,9,-24,-3,-4,12,x,x,x,x,x
CC(C)COC(=O)N1CCCC(c2cc(C(=O)Nc3ccccc3Cl)no2)C1 (stereo unspecified),x,x,x,-2,-10,x,x,x,x,x,x
Cc1ccc(C2=CC(c3ccccc3)n3ncnc3N2)cc1 (stereo unspecified),-1,x,-4,-1,52*,41*,9,6,-2,19,21*
COc1ccc(CN(C)C[C@H]2OCc3cnnn3CCCC(=O)N([C@H](C)CO)C[C@@H]2C)cc1,x,x,x,-2,-12,-3,x,x,x,x,x
N#Cc1csc(CCNC(=O)c2ccccc2)n1,x,x,x,-2,-4,-4,x,x,x,x,x
O=[N+]([O-])c1c(Nc2cccc(O)c2)cc(Cl)c2nonc12,5,x,-10,-7,98*,46*,61*,3,98*,108*,29*
Cc1ccccc1-n1c(C)cc(/C=N/Nc2ccc([N+](=O)[O-])cn2)c1C,-1,24,-12,-4,28*,37*,21*,25,10*,38*,40*
